Experimental data as given in ChEMBL document CHEMBL3988442, “University of Dundee, Small-Polar-MMV Screening Library” (2021).
About 960 (1.5%) of roughly 66,000 compounds showed an effect of 50% or more. Shown is part of a subset that was picked to be rich in strong results.

Tested on: Trypanosoma brucei
Assay: Trypanosoma brucei 72 hour study
Type: functional, organism-based
Set-up: scale not given: in the data most compounds retested in dose-response had high values

In the case of `COc1ccc(CC(=O)N2CCCN(c3ccc(C#N)cc3)CC2)cc1`, the “Percent Effect” value (30 µM, 30.03 µM) is reported as 55.65%.
With `COc1ccnc(N2CCN(C(=O)Cc3ccc(C#N)cc3)CC2)n1` the “Percent Effect” value (30 µM, 30.03 µM) was 4.593%.
With `Cc1nc(CC(=O)N2CCCN(c3ccc(C#N)cc3)CC2)cs1` the “Percent Effect” value (30 µM, 30.03 µM) was 7.071%.
For `CN1C[C@]2(CC[C@@H](C(=O)N3CCOCC3)CC2)Oc2ccccc2C1=O`, the “Percent Effect” value (30.3 µM, […]) was -18.99%.
`CN1CCNC(=O)C12CCN(C(=O)c1ccc3[nH]c(=O)[nH]c3c1)CC2` was tested, and the “Percent Effect” value (30 µM, 30.03 µM) was 29.1%.
For `Cc1ccc2[nH]c(C(=O)N3CCC4(CC3)C(=O)NCCN4C)nc2c1`, the “Percent Effect” value (30 µM, 30.03 µM) was 74.91%.
With `Cc1ccc(C(=O)N2CCC3(CC2)C(=O)NCCN3C)cc1O` the “Percent Effect” value (30 µM, 30.03 µM) was -5.883%.
`Cn1cc(C(=O)NCc2cn3c(n2)CN(CC2CCCC2)CC3)cn1.O=C(O)C(F)(F)F.O=C(O)C(F)(F)F` was tested, and the “Percent Effect” value (30 µM, 30.03 µM) was -33.28%.
`Cc1nc(CO[C@@H]2CN(Cc3cccs3)[C@@H]3COC[C@@H]32)cs1.O=C(O)C(F)(F)F` was tested, and the “Percent Effect” value (30 µM, 30.03 µM) was -14.66%.
In the case of `Cc1cc(S(C)(=O)=O)c(C)c(S(=O)(=O)N2CCCC(C)C2)c1` (stereo not given), the “Percent Effect” value (30 µM, 30.03 µM) is reported as 0.7387%.
`O=C(O)C(F)(F)F.O=C1COC2(CCN(CC3CC3)CC2)CN1c1cncnc1` was tested, and the “Percent Effect” value (30 µM, 30.03 µM) was -12.06%.
With `Cc1ccc(CC(NC(=O)CCS(C)(=O)=O)c2ccccn2)cc1` (stereo not given) the “Percent Effect” value (30 µM, 30.03 µM) was -49.38%.
For `CN(CC(=O)NC(Cc1ccccc1)C1CCCC1)S(C)(=O)=O` (stereo not given), the “Percent Effect” value (30.3 µM, […]) was 62.9%.
`CS(=O)(=O)NCC(=O)NC(Cc1ccccc1)C1CCCC1` (stereo not given) was tested, and the “Percent Effect” value (30.3 µM, […]) was -60.62%.
For `CS(=O)(=O)CCC(=O)NC(Cc1ccccc1)C1CC1` (stereo not given), the “Percent Effect” value (30.3 µM, […]) was 70.04%.
For `CS(=O)(=O)CCC(=O)NC1CC(c2ccccc2Cl)C1` (stereo not given), the “Percent Effect” value (30 µM, 30.03 µM) was -26.6%.
For `Cc1c(NC(=O)CN(C)S(C)(=O)=O)cccc1OC1CCCC1`, the “Percent Effect” value (30 µM, 30.03 µM) was -55.36%.
`CNc1nc(C)c(C(=O)N2C[C@H]3CC[C@@H]2CN(c2cnccn2)C3)s1` was tested, and the “Percent Effect” value (30 µM, 30.03 µM) was -23.46%.
For `CC1CN(C)CCN1C(=O)c1cnn(-c2cccc(Cl)c2)c1` (stereo not given), the “Percent Effect” value (30.3 µM, […]) was -22.44% and the “Percent Effect” value (10 mM, 10 mM as filed; unlikely as a test dose) was -40.4%.
`COCC1CC2(CCN(Cc3ccoc3)CC2)CN1C(C)C.O=C(O)C(F)(F)F.O=C(O)C(F)(F)F` (stereo not given) was tested, and the “Percent Effect” value (30 µM, 30.03 µM) was 26.61%.
In the case of `CCN(CC)C(=O)CN1CCc2nc(C3CCNCC3)nc(NC)c2C1.Cl`, the “Percent Effect” value (30.3 µM, […]) is reported as -15.23%.
`CCC(=O)Nc1ccc2c(c1)C1(CCOCC1)CN2CCOC.O=C(O)C(F)(F)F` was tested, and the “Percent Effect” value (30.3 µM, […]) was -49.74%.
For `CN(Cc1ccccc1F)C(=O)Cn1cc(NC(=O)C(C)(C)C)cn1`, the “Percent Effect” value (30.3 µM, […]) was -0.06216%.
`CC(C)NC(=O)N1CCN(CC2CC2)CC2(CNC(=O)C2)C1.O=C(O)C(F)(F)F` (stereo not given) was tested, and the “Percent Effect” value (30 µM, 30.03 µM) was -4.336%.
With `COc1ccccc1C1(CNCc2ccc(C#N)cc2)CCOCC1` the “Percent Effect” value (30.3 µM, […]) was 29.93%.
In the case of `COc1ccccc1C1(CNCc2cccc(C#N)c2)CCOCC1`, the “Percent Effect” value (30.3 µM, […]) is reported as 67.18%.
In the case of `COc1ccccc1C1(CNCc2cccc(O)c2)CCOCC1`, the “Percent Effect” value (30.3 µM, […]) is reported as 15.56%.
In the case of `CC(=O)Nc1ccc(Oc2cc(C)nc(C3CCNCC3)c2)cc1.Cl`, the “Percent Effect” value (30.3 µM, […]) is reported as 0.5571%.
With `CC(=O)Nc1ccc(Oc2cc(C)nc(C3CCCNC3)c2)cc1.Cl` (stereo not given) the “Percent Effect” value (30.3 µM, […]) was -25.31%.
In the case of `Cc1cc(Oc2ccc(NC(=O)C3CC3)cc2)cc(C2CCNCC2)n1.Cl`, the “Percent Effect” value (30.3 µM, […]) is reported as 99.81%.
With `NC(=O)CN1CCC(Nc2ccnc3ccc(Cl)cc23)CC1` the “Percent Effect” value (30.3 µM, […]) was 62.45%.
In the case of `COCC(=O)N1CCC(Nc2ccnc3ccc(Cl)cc23)CC1`, the “Percent Effect” value (30.3 µM, […]) is reported as -10.12%.
`CS(=O)(=O)N1CCC(Nc2ccnc3ccc(Cl)cc23)CC1` was tested, and the “Percent Effect” value (30.3 µM, […]) was -667%.
`O=C1N(Cc2ccc(F)c(F)c2)CCCC1(O)CNCC1CCCCC1` (stereo not given) was tested, and the “Percent Effect” value (30 µM, 30.03 µM) was -26.1%.
For `CC(NC(=O)CCC(C)(C)C)C(=O)Nc1ccc(-n2cncn2)cc1` (stereo not given), the “Percent Effect” value (30 µM, 30.03 µM) was -4.525%.
For `O=C1N(Cc2ccc(F)c(F)c2)CCCC12CCN(C1CCCCC1)C2` (stereo not given), the “Percent Effect” value (30 µM, 30.03 µM) was 6.711%.
For `O=C1N(Cc2ccc(F)c(F)c2)CCCC12CCN(C1CCSCC1)C2` (stereo not given), the “Percent Effect” value (30 µM, 30.03 µM) was 50.02%.
With `O=C1N(Cc2ccc(F)c(F)c2)CCCC12CCN(C1CCCC1)C2` (stereo not given) the “Percent Effect” value (30 µM, 30.03 µM) was -86.64%.
For `COCCNC(=O)[C@@]12CCO[C@@H]1CCN(Cc1ccc(OC)cc1)C2.O=C(O)C(F)(F)F`, the “Percent Effect” value (30 µM, 30.03 µM) was 7.509%.
In the case of `CS(=O)(=O)c1ccc(CN2C[C@H]3CC[C@@H]2CN(c2ncccn2)C3)cc1`, the “Percent Effect” value (30 µM, 30.03 µM) is reported as -59.99%.
For `Cc1ccc(C#N)c(N2CCC(c3nccn3CCN(C)C)CC2)n1`, the “Percent Effect” value (30 µM, 30.03 µM) was 57.26%.
For `CN(C)CCn1ccnc1C1CCN(c2cc(N)nc(N)n2)CC1`, the “Percent Effect” value (30 µM, 30.03 µM) was 1.166%.
For `Cc1ccc(C#N)c(N2CCC(c3nccn3Cc3cscn3)CC2)n1`, the “Percent Effect” value (30 µM, 30.03 µM) was 31.21%.
`O=C1C[C@H]2CC[C@@H](CN1)N2C(=O)CCc1ccc2c(c1)OCO2` was tested, and the “Percent Effect” value (30.3 µM, […]) was 6.652%.
`COc1ccc(C2=CCN(C(=O)C3CCC3)CC2)cc1` was tested, and the “Percent Effect” value (30.3 µM, […]) was -20.1%.
In the case of `COc1ccc(C2=CCN(C(=O)C3CCN(C)C(=O)C3)CC2)cc1` (stereo not given), the “Percent Effect” value (30 µM, 30.03 µM) is reported as 57.6%.
In the case of `Cc1ccc(C2=CCN(C(=O)C3CCN(C)C(=O)C3)CC2)cc1` (stereo not given), the “Percent Effect” value (30.3 µM, […]) is reported as -12.11%.
In the case of `CC(C)OCCCN(Cc1ccncc1)Cc1cccc(F)c1.Cl`, the “Percent Effect” value (30.3 µM, […]) is reported as -29.62%.
With `Cc1ccccc1C1(C(=O)NCCN2CCC(C)CC2)CCOCC1` the “Percent Effect” value (30.3 µM, […]) was 1.423%.
`COc1ccccc1C1(CNc2snc(Cl)c2C#N)CCOCC1` was tested, and the “Percent Effect” value (30.3 µM, […]) was 0.1302%.
For `COc1ccccc1C1(CNc2snc(Cl)c2C#N)CCCC1`, the “Percent Effect” value (30.3 µM, […]) was 35.81%.
`N#Cc1c(Cl)nsc1NCC1(c2ccccc2)CCC1` was tested, and the “Percent Effect” value (30.3 µM, […]) was 100.1%.
In the case of `Cc1cccc(N2CCc3ncc(CNc4ccccn4)n3CC2)n1.O=C(O)C(F)(F)F.O=C(O)C(F)(F)F`, the “Percent Effect” value (30.3 µM, […]) is reported as -45.99%.
`Cl.NCC(=O)N1CCCC1c1nccnc1Nc1ncccn1` (stereo not given) was tested, and the “Percent Effect” value (30.3 µM, […]) was -17.2%.
In the case of `C=C(C)CN1CCN(Cc2cnc(-c3ccc(OC)cc3)nc2)CC1.O=C(O)CC(O)(CC(=O)O)C(=O)O`, the “Percent Effect” value (30.3 µM, […]) is reported as 2.32%.
With `Cc1ccc(N[C@@H]2CN(Cc3cc(C)on3)C[C@@H]3CCCO[C@@H]32)nn1.O=C(O)C(F)(F)F.O=C(O)C(F)(F)F` the “Percent Effect” value (30.3 µM, […]) was -34.05%.
For `Cc1noc(C)c1CNc1c(N2CCCC2)cccc1N1CCCC1`, the “Percent Effect” value (30.3 µM, […]) was 99.93%.
In the case of `Cc1noc(CNc2c(N3CCCC3)cccc2N2CCCC2)n1`, the “Percent Effect” value (30.3 µM, […]) is reported as -1.503%.
`COc1ccccc1N1CCC(NCc2c(C)noc2C)C1` (stereo not given) was tested, and the “Percent Effect” value (30 µM, 30.03 µM) was -20.42%.
